Source: PubChem BioAssay (NCI)
The panel holds about 79,000 compounds, 15% with a hit somewhere; the sample as a whole holds those more often. Unmarked numbers belong to inactive results. Active and inactive are the calls of the source. No stated cut-off is given here; in the data, active means growth inhibition above about 70%; inactive means the rest.

What was measured:
[1] = NCI Yeast Anticancer Drug Screen. Data for the rad50 strain (AID 155);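 further: 0% = growth of vehicle-only cultures of the same strain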; conditions: S. cerevisiae rad50 strain growth inhibition, active compounds read high
Procedure, shortened: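 Readout: growth inhibition relative to vehicle-treated cultures. Compound exposure was carried out in a genetically defined yeast strain deficient in DNA damage repair.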

[2] = NCI Yeast Anticancer Drug Screen. Data for the mec2-1 strain (AID 157); conditions: S. cerevisiae mec2-1 strain, active compounds read high
Procedure, shortened: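 Using mec2-1 yeast: add compound, measure growth, express inhibition versus vehicle-treated cultures.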

[3] = NCI Yeast Anticancer Drug Screen. Data for the sgs1 mgt1 strain (AID 161);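 further: 0% = growth of cultures given vehicle only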; conditions: S. cerevisiae sgs1 mgt1 strain, active compounds read high
Procedure, shortened: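 Compounds are added to genetically altered yeast, and growth is compared with cultures given vehicle alone to give percent inhibition.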

[4] = NCI Yeast Anticancer Drug Screen. Data for the cln2 rad14 strain (AID 165);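 further: 0% = growth equal to vehicle treated cultures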; conditions: S. cerevisiae cln2 rad14 strain, active compounds read high
Procedure, shortened: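 Yeast strain cln2 rad14, bearing defects in cell cycle control and DNA repair, serves as the test system; values reflect growth inhibition compared with vehicle.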

[5] = NCI Yeast Anticancer Drug Screen. Data for the bub3 strain (AID 167); conditions: S. cerevisiae bub3 mutant strain, active compounds read high
Procedure, shortened: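 Readout: yeast growth inhibition, expressed relative to vehicle-only wells. The test organism is a mutant strain from a panel with lesions in DNA repair or checkpoint genes.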

[6] = NCI Yeast Anticancer Drug Screen. Data for the mlh1 rad18 strain (AID 175); conditions: S. cerevisiae mlh1 rad18 strain growth inhibition, active compounds read high
Procedure, shortened: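 Steps: expose repair-defective yeast to compound; measure growth; express inhibition against vehicle-treated controls.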

[7] = at 5.0 µM (retest, dose inferred, filed as 0.5)
[8] = at 50.0 µM (retest, dose inferred, filed as 5.0)

Compound	growth inhibition [1, 7]	growth inhibition [1, 8]	growth inhibition ([1]; at 50.0 µM)	growth inhibition [2, 7]	growth inhibition [2, 8]	growth inhibition ([2]; at 50.0 µM)	growth inhibition [3, 7]	growth inhibition [3, 8]	growth inhibition ([3]; at 50.0 µM)	growth inhibition [4, 7]	growth inhibition [4, 8]	growth inhibition ([4]; at 50.0 µM)	growth inhibition [5, 7]	growth inhibition [5, 8]	growth inhibition ([5]; at 50.0 µM)	growth inhibition [6, 7]	growth inhibition [6, 8]	growth inhibition ([6]; at 50.0 µM)
O=C(c1ccccc1)C1OC1c1ccccc1Cl (configuration not stated)	1%	40%	-13.7%	-4%	21%	-4.4%	7%	54%	-12.7%	4%	23%	-52.2%	3%	61%	-3.7%	12%	78% (active)	-9%
Cc1cccc2c1C1OC(=O)C3CCC=C2C31 (configuration not stated)	-146%	-134%	30.4%	-49%	-55%	53.9%	-56%	-58%	12.8%	-45%	-39%	64.9%	-41%	-52%	28.1%	-107%	-101%	41.8%
CC(=O)[O-].CC(=O)[O-].CC(=O)[O-].CC(=O)[O-].Cn1c(=O)c2[nH]cnc2n(C)c1=O.Cn1c(=O)c2[nH]cnc2n(C)c1=O.[Rh+2].[Rh+2]	3%	20%	43.3%	12%	23%	27.6%	12%	13%	-39.7%	9%	9%	-5.35%	11%	19%	-29.4%	48%	62%	23.1%
Clc1cc(Cl)c(NN=C(c2ccccc2)c2ccccc2)c(Cl)c1	37%	97% (active)	99.5% (active)	39%	97% (active)	99.2% (active)	57%	98% (active)	99.7% (active)	43%	97% (active)	99.4% (active)	87% (active)	98% (active)	58.5%	72% (active)	98% (active)	99.5% (active)
CCCCCCCCCN(CCCCCCCCC)CC(O)c1cc2c(c3ccccc13)CCCC2 (configuration not stated)	9%	93% (active)	99% (active)	38%	96% (active)	91% (active)	53%	97% (active)	99% (active)	7%	90% (active)	98.9% (active)	11%	93% (active)	95.8% (active)	46%	95% (active)	98.8% (active)
CC(N)C(O)c1ccc2ccc3ccccc3c2c1 (configuration not stated)	-35%	96% (active)	63.7%	0%	96% (active)	3.65%	0%	96% (active)	64.8%	-13%	36%	38.7%	6%	97% (active)	66.9%	11%	98% (active)	58.1%
O=C(/C=C/C(=O)c1ccc(O)cc1)c1ccccc1	-1%	89% (active)	12.4%	-1%	85% (active)	26.6%	-3%	82% (active)	30.8%	3%	90% (active)	24.6%	-6%	87% (active)	38.6%	-1%	94% (active)	24.7%
c1cc(C2=NCCN2)ccc1Nc1ccc(-c2cc3ccc(C4=NCCN4)cc3[nH]2)cc1	99% (active)	99% (active)	58.1%	99% (active)	98% (active)	99.2% (active)	99% (active)	99% (active)	51.3%	99% (active)	99% (active)	98.9% (active)	99% (active)	99% (active)	99.3% (active)	99% (active)	99% (active)	98.5% (active)
C=CC[C@]1(C(C)C(OC(C)=O)c2ccc3c(c2)OCO3)C[C@@H](OC)C=CC1=O (some centres not stated)	10%	98% (active)	10.5%	10%	98% (active)	-0.85%	10%	98% (active)	-0.2%	-3%	98% (active)	-12.7%	4%	98% (active)	1.4%	9%	98% (active)	40%
CC1C(c2ccc3c(c2)OCO3)c2cc3c(cc2OC1N1CCOCC1)OCO3 (configuration not stated)	28%	49%	21.3%	19%	36%	7.3%	17%	38%	-18.1%	25%	27%	3.7%	27%	28%	18.7%	27%	46%	20.3%
CCN(CC)CCOc1ccc(/C=C/c2ccccc2)cc1	2%	99% (active)	73% (active)	0%	99% (active)	77.7% (active)	5%	98% (active)	93.7% (active)	-5%	99% (active)	56.7%	6%	99% (active)	93.4% (active)	3%	99% (active)	78% (active)
O=C(Nc1ccc(F)c([N+](=O)[O-])c1)NC(Cc1ccccc1)c1ccccc1 (configuration not stated)	-11%	86% (active)	91.6% (active)	-2%	93% (active)	94.2% (active)	12%	92% (active)	94.2% (active)	2%	92% (active)	88.9% (active)	-4%	92% (active)	81.8% (active)	26%	91% (active)	93.1% (active)
Cc1cc2c(cc1C)[n+](=O)c(C(=O)C/C(=N/NC(=O)CC#N)C(=O)Nc1ccccc1C(F)(F)F)c(C)n2[O-]	53%	53%	92.4% (active)	57%	57%	91% (active)	58%	58%	91.8% (active)	38%	38%	91.5% (active)	46%	46%	94% (active)	54%	54%	90.8% (active)
CCCCCCCCCCCC(=O)OCC1OC(n2cc(F)c(=O)[nH]c2=O)C(N)C(O)C1O (configuration not stated)	34%	34%	90.2% (active)	31%	31%	91% (active)	10%	10%	89.1% (active)	22%	22%	91.2% (active)	-11%	-11%	90.3% (active)	24%	24%	88.5% (active)
O=S(=O)(O)c1ccc(O)c2cc(Nc3ccccc3)ccc12	-3%	-26%	44%	-3%	-29%	20.9%	-4%	-31%	26.2%	2%	-37%	-28.6%	2%	-25%	11.6%	3%	-23%	25.5%
N/N=C(\N)c1ccc2ccc3cccnc3c2n1	1%	73% (active)	74% (active)	2%	73% (active)	42.3%	-2%	77% (active)	56.8%	-7%	62%	45.9%	-3%	59%	41.5%	13%	79% (active)	52.8%
Cn1cc(NC(=O)c2cc(NC(=O)CCCCCCCCCCC(=O)Nc3cc(C(=O)Nc4cc(C(=O)NCCC(=N)N)n(C)c4)n(C)c3)cn2C)cc1C(=O)NCCC(=N)N	92% (active)	98% (active)	89.5% (active)	95% (active)	98% (active)	92% (active)	95% (active)	99% (active)	92% (active)	72% (active)	97% (active)	91.4% (active)	96% (active)	98% (active)	91% (active)	92% (active)	97% (active)	90.2% (active)
O=S(=O)(Nc1ccnn1-c1ccccc1)c1ccc(N=Cc2c3ccccc3nc3cc(Cl)ccc23)cc1	22%	29%	96.8% (active)	12%	12%	96.7% (active)	10%	7%	96.4% (active)	-1%	-1%	68.7%	17%	17%	67.9%	10%	19%	97.5% (active)
Cc1[nH]c2ccccc2c1C(c1ccccc1)c1c(C)[nH]c2ccccc12	2%	92% (active)	71.6% (active)	1%	98% (active)	83% (active)	10%	97% (active)	87.2% (active)	0%	97% (active)	81% (active)	-1%	97% (active)	83.5% (active)	20%	97% (active)	94.7% (active)
